PLK1 PBD inh: inhibitors of human Plk1 polo box domain binding; P53350; Plk1 PBD phosphopeptide binding, fluorescence polarization; inhibition, %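 (tested at about 20 µM)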; hit rate 0.13% among 97,000; in the data active = inhibition above about 34%, passing the limit was not always enough
NFkB transloc inh: blocks IL-1B driven NFkB nuclear translocation in HUVEC cells. AID 796. HUVEC IL-1B NFkB p65 nuclear translocation imaging. hit rate 0.43% among 94,000. inhibition, % at 2 µM;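 active = inhibition above about 30% together with a positive call from visual inspection of the well image, limit read from the data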;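 note: nuclear over cytoplasmic p65 intensity ratio measured by imaging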
IL1B NFkB pot: enhances IL-1B driven NFkB nuclear translocation; HUVEC IL-1B NFkB p65 nuclear translocation imaging; activation, % at 2 µM; hit rate 0.3% among 94,000; AID 819;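 active = activation above 40%, about the mean plus 3 SD, also judged a hit on visual image review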;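 note: percent activation is computed from the nuclear over cytoplasmic p65 intensity ratio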
IL1B cytotox: HUVEC cytotoxicity counter-screen, IL-1B stimulated; hit rate 0.41% among 94,000; HUVEC cell count loss, Hoechst imaging; cell count reduction, % at 2 µM;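 active = cell count reduction more than 3 SD above the screen-wide mean, cut at about 70% in these data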
PLK1 kinase inh: blocks human PLK1 kinase activity; recombinant PLK1 kinase, TR-FRET peptide phosphorylation; inhibition, % at 10 µM; hit rate 0.53% among 97,000; AID 619;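 active = inhibition of 50% or more in the single-concentration screen; inactive = inhibition below 50%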
PTK2B oligo ant: blocks oligomerization of human Pyk2 in cells; Q14289; Q293 cells, Pyk2 FERM NanoBiT luminescence; stronger effect = lower value; z-score (the deposit names both 25 µM and 10 µM); hit rate 0.83% among 99,000;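 active = Z-score of -3 or lower, scaled per plate to the spread of control and sample wells; inactive = z-score above -3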;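 note: negative z-score means lost luminescence so less FERM oligomerization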
Numbers stand for hits; – = inactive; ? = inconclusive; · = not tested or not shown. Hits are enriched below; roughly 2.2% of the tested compounds scored in any of these assays.

SMILES | PLK1 PBD inh | NFkB transloc inh | IL1B NFkB pot | IL1B cytotox | PLK1 kinase inh | PTK2B oligo ant
CCOc1cc(-c2cc(-c3ccccc3)nc(N)c2C#N)ccc1O | – | – | – | – | – | -3.35
CCOC(=O)C(C)Sc1nnc(-c2c[nH]c3ccccc23)n1C (configuration not stated) | – | – | – | – | – | ·
Cc1nn(-c2nc3ccccc3n2Cc2ccccc2)c2c1C(=O)CC(C)(C)C2 | – | – | – | – | – | -4
CCOc1ccc(N=C2NC(=O)S/C2=C\c2ccc(Cl)cc2)cc1 | – | – | – | – | – | –
N#CCSc1nnc(COc2ccc3ccccc3c2)o1 | – | – | – | – | – | –
Cc1cc(N2CCC(C)CC2)nc(SCC(=O)c2ccccc2)n1 | – | – | – | – | – | –
CC(=O)Nc1sc(NC(=O)c2ccc(C)cc2)nc1-c1cccs1 | – | – | – | – | – | –
CC(c1ccccc1)n1cc(C(=O)NCCN2CCOCC2)nn1 (configuration not stated) | – | – | 52.7 | – | – | –
O=C(Cn1c(C(=O)N2CCc3ccccc3C2)cc2sccc21)c1ccccc1 | – | – | – | – | – | -4
COc1ccc(N(Cc2ccccc2)S(=O)(=O)c2cccc(C(=O)NC3=NCCS3)c2)cc1 | – | – | – | – | – | -3.3
CCN(CC)C(=O)CSc1nnc(-c2ccccc2)n1-c1ccccc1 | – | 37.9 | – | – | – | –
CCc1nnc(NC(=O)CSc2nnc(-c3c[nH]c4ccccc34)n2C)s1 | – | – | – | – | – | –
CC1(C)CC(=O)C=C(Nc2ccc(S(N)(=O)=O)cc2)C1 | – | 34.0 | – | – | – | –
Cn1c(=O)cc(OCC(=O)N2CCC(N3CCCCC3)CC2)c2ccccc21 | – | – | – | – | – | ·
Cc1ccc(-c2csc(NC(=O)c3cccc(N4C(=O)CCC4=O)c3)n2)o1 | – | · | · | · | 67 | ·
COc1ccc(N(CC(=O)Nc2cccc(C)c2)S(=O)(=O)c2c(C)n[nH]c2C)cc1 | – | – | – | – | – | –
O=C(NCC1CCCO1)C(c1cccs1)N(Cc1cccs1)C(=O)Cn1nnc(-c2cccs2)n1 (configuration not stated) | – | – | – | – | – | –
CCOc1ccc(C(=O)CCc2nc3ccccc3s2)cc1 | – | – | – | – | – | -3.3
O=S(=O)(Nc1ccncc1)c1ccc(Cl)cc1 | – | – | – | – | – | –
COc1cccc(-n2c(SC)nnc2-c2c[nH]c3ccccc23)c1 | – | – | – | – | – | ·
CCCNc1nc2c(c(=O)n(C)c(=O)n2C)n1CCc1ccccc1 | – | 99.9 | – | – | – | –
COc1ccccc1OCC(=O)NCC1CCCCC1 | – | 95.7 | – | 93.5 | – | –
O=C(COC(=O)c1ccccc1C(=O)c1ccc(Cl)c([N+](=O)[O-])c1)NC1CCCCCC1 | – | 83.4 | – | – | – | –
CC1CCCC(NC(=O)COC(=O)c2ccc(S(=O)(=O)N3CCOCC3)cc2)C1C (configuration not stated) | – | – | – | – | – | –
S=c1[nH]nc(-c2cc(-c3ccco3)[nH]n2)n1-c1ccccc1 | – | 34.8 | – | – | – | –
SMILES | PLK1 PBD inh | NFkB transloc inh | IL1B NFkB pot | IL1B cytotox | PLK1 kinase inh | PTK2B oligo ant
O=C(NCCc1ccccc1)c1ccc(Cl)nc1 | – | – | – | – | – | –
O=C(CCCSc1nnnn1-c1ccccc1)c1ccc(F)cc1 | – | – | – | – | – | ·
CCCCN(CCCC)S(=O)(=O)c1ccc(NC(=O)Cc2cccs2)cc1 | – | – | – | – | – | -3.23
CCc1cccc(NC(=O)CN(c2ccc(OC)cc2)S(=O)(=O)c2c(C)n[nH]c2C)c1 | – | – | ? | – | – | -3.16
O=C1OC(/C=C/c2ccc(Cl)cc2Cl)=NC/1=C\c1cccs1 | · | · | · | · | · | –
CCOc1ccc(C2C(C(=O)c3cccs3)=C(O)C(=O)N2CCCn2ccnc2)cc1 (configuration not stated) | – | – | – | – | – | ·
Nc1c([N+](=O)[O-])cnnc1-c1ccccc1 | · | · | · | · | · | –
CSCCOC(=O)C1=C(C)Nc2ccc(C)cc2S1 | – | 57.9 | – | – | – | –
O=C(N/N=C/c1cccc(Cl)c1Cl)Nc1ccccc1 | – | – | – | – | – | –
CCN(CC)S(=O)(=O)c1cc(NC(=O)C(C)OC(=O)c2[nH]c(C)c(C(C)=O)c2C)ccc1C (configuration not stated) | · | · | · | · | · | –
